# Source: PubChem BioAssay (Broad Institute)
# Only some compounds are listed: those with a hit (about 3% of all), similar ones and a draw of the others.
# esBAF inh = SWI/SNF esBAF complex inhibition | mouse ES cells, Bmi1-luciferase knock-in reporter, 24 h; 100% = twice the neutral-well signal | reporter increase, % at 12.5 µM | hit rate 2% among 350,000 | AID 602393; in the data active = activation above about 40%; inconclusive = no clear call, values can overlap the other calls;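 also: 0% = median of the plate's neutral control wells and 100% = double that signal; a rise in the Bmi1 reporter signal indicates esBAF inhibition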
# Wnt bcat act = activators of Wnt/beta-catenin signaling; activation, % at 9.35 µM; Wnt/beta-catenin reporter cell assay, activator, plate reader; hit rate 1.2% among 300,000; in the data active = activation above about 30%, passing the limit was not always enough; inconclusive = no clear call, values can overlap the other calls;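 also: 0% = neutral control wells and 100% = positive control wells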
# PfHsp90 set2 = growth inhibition of yeast expressing Plasmodium Hsp90; hit rate 0.32% among 310,000; S. cerevisiae expressing PfHsp90, BacTiter-Glo ATP, 48 h; yeast lacking PDR1 and PDR3 efflux regulators; inhibition, % at 9.4 µM;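 active = every replicate shows inhibition above about 80%, whatever the replicate mean, limit read from the data; inconclusive = mean inhibition reaches the set limit but some replicate falls short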;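 also: 0% = DMSO neutral controls and 100% = 20 µM radicicol positive controls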
# N-glyco inh = blocks N-linked glycosylation in D54 reporter cells; D54 ERlucT glycosylation luciferase reporter, 24 h; percent of 100 nM tunicamycin response; reporter increase, % at 12.5 µM; hit rate 0.23% among 360,000;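 active = mean luciferase reporter signal, scaled so untreated is 0 and the glycosylation-blocking control 100, at or above a set limit in every replicate; inconclusive = mean reaches the limit but not every replicate does; inactive = mean below the limit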;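 also: luciferase carries N-glycosylation sites so blocking glycosylation raises the light; 0% = median of neutral control wells and 100% = median of 100 nM tunicamycin wells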
# MITF act = MITF TRPM1 promoter activation in melanoma cells; SK-MEL-5 TRPM1-promoter luciferase, 24 h; % of positive control, neutral wells = 0; activation, % at 12.5 µM; hit rate 0.75% among 300,000; AID 588334;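 active = mean activation of at least 80% with every replicate also reaching 80%; inconclusive = mean reaches 80% but some replicate falls short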;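 also: 0% = neutral control wells and 100% = parthenolide positive control wells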
# Vif imaging = blocks HIV Vif function. HEK293T cells, Vif self-association by quenched fluorescence, imaging, 24 h. inhibition, % at 7.49 µM. hit rate 0.35% among 340,000. AID 602346; in the data active = inhibition above about 50%, passing the limit was not always enough; inconclusive = no clear call, values can overlap the other calls; inactive = below about 31%
# An asterisk follows results filed as active; ? = inconclusive; / = no result given.
SMILES,esBAF inh,Wnt bcat act,PfHsp90 set2,N-glyco inh,MITF act,Vif imaging
Cc1ccc(OCC(=O)Nc2ccccc2C(N)=O)cc1,?,57*,-10,-7,61,0
O=C(CSc1nc2ccccc2[nH]1)N1CCCCC1,23,/,4,-5,106*,-6
O=C(/C=C/c1ccc(Cl)c([N+](=O)[O-])c1)Nc1cccnc1,53*,0,7,2,20,11
COc1ccccc1NC(=O)C(=O)Nc1ccccn1,35,36*,5,-6,47,-2
NC(=O)c1ccsc1NC(=O)c1cc(=O)c2ccccc2o1,?,22,2,2,130*,9
Cc1ccc(NC(=O)c2ccc(OCC3CCCO3)cc2)cc1Cl (stereo not drawn),78*,42*,/,1,/,-36
Oc1ccc(Cl)cc1C1=Nc2ccccc2N=C(c2ccco2)C1,26,5,6,0,-6,/
CC1CCCN(CCOc2ccc3ccccc3c2Br)C1 (stereo not drawn),/,-1,-3,-7,96*,0
O=C(OCc1ccc(Cl)c(Cl)c1)c1ccc[nH]1,50*,12,23,0,56,3
CCCC(C)C(=O)Nc1ccncc1 (stereo not drawn),-3,-9,/,0,/,-3
Cc1ccccc1N(C(=O)Cn1nnc(-c2ccc(F)cc2)n1)C(C(=O)NC(C)(C)C)c1ccncc1 (stereo not drawn),6,-2,2,3,1,-4
COc1cc(/C=N/NC(=O)c2ccc(-c3ccccc3)cc2)cc(OC)c1OC,/,/,31,33*,4,-10
Brc1ccc(Nc2nc(-c3cccnc3)cs2)cc1,/,0,-85,1,26,8
O=C(CCN1C(=O)/C(=C\c2cccs2)SC1=S)NC1=NCCS1,/,-1,-19,1,13,6
COc1cc(N2CCCC2)c(OC)cc1/C=C(/C#N)c1ccc(Br)cc1,-3,/,-24,-1,/,9
COc1ccccc1NC(=O)c1cc(C)oc1C,8,7,/,1,0,12
COc1cc(C(=O)NC2CC3CCCC(C2)N3C2CC2)cc(OC)c1OC (stereo not drawn),11,/,2,0,/,0
Clc1ccccc1OCc1nnc(-c2ccccc2)o1,/,?,44,-5,88*,-2
CC(=O)Nc1ccc(NC(=O)c2cc(=O)c3ccccc3o2)cc1,-1,3,6,-7,30,-4
C=CCNC(=O)CSc1nc2sc3c(c2c(=O)n1CCCOC)CCC3,-4,-1,1,1,/,-8
CC(C)OC(=O)c1cccc(NC(=O)c2ccccc2)c1,/,?,15,0,83*,-6
O=C(c1c[nH]c2ccc(F)cc2c1=O)N1CCCCCC1,-8,-2,20,1,1,-1
COCn1c(-c2ccc(OC)c(OC)c2)nc2ccccc21,47*,/,-41,-1,/,15
CCc1cccc2c(C(=O)CN3C(=O)NC4(CCCCCC4)C3=O)c[nH]c12,-22,-2,3,8,102*,-6
CC(CCC(=O)NN)C1CCC2C3CCC4CC(O)CCC4(C)C3CCC12C (stereo not drawn),1,2,5,-2,-6,22
SMILES,esBAF inh,Wnt bcat act,PfHsp90 set2,N-glyco inh,MITF act,Vif imaging
O=C(N1CCOCC1)N1CCN(S(=O)(=O)c2ccc(F)cc2)CC1,-1,-2,-1,1,/,14
CC(=O)c1cccc(Nc2nc(-c3ccccc3)cs2)c1,7,21,-24,-7,130*,0
CCCC(C(=O)c1ccccc1)n1cncn1 (stereo not drawn),-4,/,-25,1,-8,11
CCNC(=S)Nc1ccc2c(c1)oc1ccccc12,63*,38*,4,-1,?,-6
CCOC(=O)Cn1c(COc2ccccc2OC)[n+](C)c2ccccc21,1,-3,/,4,/,66*
COc1ccc(-c2csc(NC(=O)C3=COCCO3)n2)cc1OC,66*,35*,-36,-3,74,7
Cc1ccc(-c2cc(-c3ccccc3[N+](=O)[O-])[nH]n2)c(O)c1,70*,21,-9,-3,62,-12
COc1cnn(-c2ccccc2)c(=O)c1OC,/,50*,13,0,/,-3
CCOc1ccc(Nc2ccc3nonc3c2[N+](=O)[O-])cc1,2,3,-3,-2,-5,/
